Data taken from PubChem BioAssay (EPA / NIEHS).
Values joined by “and” are separate entries in the source; they are usually repeats but may differ in a detail not shown here. Equal entries are not always repeated. Results filed as inconclusive are left out. The source holds several records for some structures; these can differ, active in one and inactive in another. Active and inactive are the calls of the source. The calls were made as follows, unless noted: active = hit-call score of the fitted dose curve at least 0.9, where 1 is the maximum; inconclusive = response in the unintended direction; inactive = score below 0.9.

Experiments:
[1] = read-out: Thyroid Hormone Responsive (THRSP), THRSP (gene 7069); assay: LTEA_HepaRG_THRSP: Life Technologies and Expression Analysis (LTEA) Assay for Thyroid Hormone Responsive (THRSP) using HepaRG (AID 2283536; active = hit-call score of the fitted dose curve at least 0.9, where 1 is the maximum; inactive = score below 0.9); settings: mRNA level, 48 h; actives raise or lower the signal
How it was run: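 Differentiated HepaRG cells treated 48 h in serum-free induction medium with 8 half-log concentrations up to 100 uM (0.5% DMSO), duplicates. THRSP mRNA by TaqMan qRT-PCR normalised to ACTB, GAPDH, POLR2A; bidirectional fit versus DMSO.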

[2] = read-out: Cellular tumor antigen p53 (Homo sapiens) (UniProt P04637); assay: LTEA_HepaRG_TP53: Life Technologies and Expression Analysis (LTEA) Assay for Tumor Protein P53 (TP53) using HepaRG (AID 2283537; active = hit-call score of the fitted dose curve at least 0.9, where 1 is the maximum; inactive = score below 0.9); settings: mRNA level, 48 h; actives raise or lower the signal
How it was run: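 HepaRG, 48 h exposure, top 100 uM, half-log 8-point, 0.5% DMSO vehicle, duplicates. Read: TP53 mRNA by TaqMan qRT-PCR, normalised to ACTB/GAPDH/POLR2A; bidirectional fit vs DMSO.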

[3] = read-out: UDP glucuronosyltransferase (UGT1A1), UGT1A1 (gene 54658); assay: LTEA_HepaRG_UGT1A1: Life Technologies and Expression Analysis (LTEA) Assay for UDP glucuronosyltransferase (UGT1A1) using HepaRG (AID 2283538; active = hit-call score of the fitted dose curve at least 0.9, where 1 is the maximum; inactive = score below 0.9); settings: mRNA level, 48 h; actives raise or lower the signal
How it was run: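 Human liver HepaRG cultures receive test chemical for 48 h, up to 100 uM in 0.5% DMSO, with phenobarbital induction controls. UGT1A1 mRNA is measured by qRT-PCR and normalized to ACTB, GAPDH and POLR2A.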

[4] = read-out: UDP glucuronosyltransferase (UGT1A6), UGT1A6 (gene 54578); assay: LTEA_HepaRG_UGT1A6: Life Technologies and Expression Analysis (LTEA) Assay for UDP glucuronosyltransferase (UGT1A6) using HepaRG (AID 2283539; active = hit-call score of the fitted dose curve at least 0.9, where 1 is the maximum; inactive = score below 0.9); settings: mRNA level, 48 h; actives raise or lower the signal
How it was run: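 Expression was quantified by TaqMan qRT-PCR on Fluidigm arrays with ACTB/GAPDH/POLR2A normalization and bidirectional fitting against 0.5% DMSO. HepaRG cells (~100,000/well) were treated in duplicate for 48 h at eight half-log concentrations up to 100 uM in serum-free induction medium.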

[5] = read-out: X-box binding protein 1 (XBP1), XBP1 (gene 7494); assay: LTEA_HepaRG_XBP1: Life Technologies and Expression Analysis (LTEA) Assay for X-box binding protein 1 (XBP1) using HepaRG (AID 2283540; active = hit-call score of the fitted dose curve at least 0.9, where 1 is the maximum; inactive = score below 0.9); settings: mRNA level, 48 h; actives raise or lower the signal
How it was run: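 XBP1 transcript by qRT-PCR (housekeeping-normalized: ACTB, GAPDH, POLR2A) after 48 h chemical treatment of HepaRG cells, 8-point half-log series topping at 100 uM, vehicle 0.5% DMSO. Gain and loss of signal fitted relative to DMSO.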

[6] = ATG_XTT_Cytotoxicity: Cytotoxicity Assessment in the Attagene TRANS-FACTORIAL HepG2 Assay (AID 2283584)
How it was run: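 Viability endpoint from XTT after 24 h chemical exposure of reporter-transfected human HepG2 liver cells; signal loss fitted relative to DMSO negative control.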

[7] = TOX21_p53_BLA_p2_viability: Viability Assessment in the Tox21 HCT-116 p53 Agonism Beta-lactamase Assay, Phase 2 (AID 2283591);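 also: compound exposure lasted 16 h at 37 °C; actives lower the ATP signal meaning cytotoxicity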
How it was run: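 HCT116 p53-bla cells, 4000/well, dosed after 5 h plating (217-fold dilution of DMSO stocks) and incubated 16 h at 37C. Viability taken as cellular ATP by CellTiter-Glo luminescence after 30 min RT; signal loss marks cytotoxicity.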

[8] = biological target: Cellular tumor antigen p53 (Homo sapiens) (UniProt P04637); assay: TOX21_p53_BLA_p2_ratio: Tox21 HCT-116 p53 Agonism Beta-lactamase Assay, Ratio, Phase 2 (AID 2283592)
How it was run: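 Gain-of-signal p53 agonism was scored from the beta-lactamase FRET ratio (460/530 nm, 405 nm excitation) in HCT116 cells treated 16 h at 37C, 5% CO2, with DMSO serving as negative control and baseline.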

[9] = TOX21_p53_BLA_p3_viability: Viability Assessment in the Tox21 HCT-116 p53 Agonism Beta-lactamase Assay, Phase 3 (AID 2283593);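 also: cells exposed to compound for 16 h before reading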
How it was run: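 HCT116 cells, 4000/well, dosed 5 h after plating by pin transfer (217-fold dilution from DMSO stock) and incubated 16 h at 37C, 5% CO2. Viability read as ATP luminescence with CellTiter-Glo after 30 min at room temperature.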

[10] = biological target: Cellular tumor antigen p53 (Homo sapiens) (UniProt P04637); assay: TOX21_p53_BLA_p3_ratio: Tox21 HCT-116 p53 Agonism Beta-lactamase Assay, Ratio, Phase 3 (AID 2283596)
How it was run: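 HCT116 p53-bla cells (4000/well) given compound in DMSO (217-fold dilution) after 5 h, incubated 16 h at 37C. CCF4-AM substrate 2 h at room temperature; 460/530 nm emission ratio, gain fitted against DMSO.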

[11] = TOX21_p53_BLA_p4_viability: Viability Assessment in the Tox21 HCT-116 p53 Agonism Beta-lactamase Assay, Phase 4 (AID 2283597);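 also: hits lower the luminescence signal meaning cytotoxicity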
How it was run: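 Following a 16 h exposure at 37C, the treated HCT116 wells were first read for the FRET ratio. They were then lysed with CellTiter-Glo, and ATP luminescence was recorded after 30 min at room temperature.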

[12] = biological target: Cellular tumor antigen p53 (Homo sapiens) (UniProt P04637); assay: TOX21_p53_BLA_p5_ratio: Tox21 HCT-116 p53 Agonism Beta-lactamase Assay, Ratio, Phase 5 (AID 2283599)
How it was run: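 HCT-116 p53-bla cells (4000/well) plated 5 h, dosed with compound (217-fold DMSO dilution) for 16 h at 37 C; CCF4-AM substrate 2 h at room temperature. Activity is the 460/530 nm emission ratio (405 nm excitation), fitted in gain-of-signal direction versus DMSO.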

[13] = TOX21_p53_BLA_p5_viability: Viability Assessment in the Tox21 HCT-116 p53 Agonism Beta-lactamase Assay, Phase 5 (AID 2283600)
How it was run: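 After the 460/530 nm beta-lactamase measurement, the wells received an ATP-detection luciferase reagent; signal was read 30 min later at RT. Compound treatment lasted 16 h on cells pre-incubated 5 h post-seeding.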

[14] = biological target: Cellular tumor antigen p53 (Homo sapiens) (UniProt P04637); assay: TOX21_p53_BLA_p4_ratio: Tox21 HCT-116 p53 Agonism Beta-lactamase Assay, Ratio, Phase 4 (AID 2283601)
How it was run: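 HCT-116 p53 beta-lactamase reporter cells (4000/well) preincubated 5 h, then compound (217-fold dilution of DMSO stock) for 16 h at 37C. CCF4-AM substrate added 2 h at room temperature; 460/530 nm emission ratio fitted upward versus DMSO.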

[15] = Tanguay_ZF_120hpf_MORT_legacy: (Legacy) Oregon State University Tanguay Lab 120 Hour Post-fertilization zebrafish Assay for Mortality (AID 2283633);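 as to AC50: fitted as increase in binary mortality versus DMSO negative control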
How it was run: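 Static waterborne exposure from 6 to 120 hpf at 28C of single dechorionated wild-type (5D) embryos per well, 0.64% DMSO final. Death recorded present/absent by brightfield at 24 and 120 hpf.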

[16] = Tanguay_ZF_120hpf_AXIS_legacy: (Legacy) Oregon State University Tanguay Lab 120 Hour Post-fertilization zebrafish Assay for Body Axis Malformation (AID 2283635)
How it was run: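 Binary scoring of axis defects at 120 hpf under brightfield, fitted positive versus DMSO. Tropical 5D embryos, chorion removed by pronase at 4 hpf, were singly exposed in sealed, dark plates at 28C from 6 hpf; DMSO 0.64% final.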

[17] = Tanguay_ZF_120hpf_SNOU_legacy: (Legacy) Oregon State University Tanguay Lab 120 Hour Post-fertilization zebrafish Assay for Snout Malformation (AID 2283637)
How it was run: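 Dechorionated tropical 5D wild-type zebrafish embryos exposed statically from 6 to 120 hpf at 28C, one per well, in 0.64% DMSO. Snout malformation scored as present/absent by brightfield at 120 hpf; dead embryos not scored.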

[18] = Tanguay_ZF_120hpf_JAW_legacy: (Legacy) Oregon State University Tanguay Lab 120 Hour Post-fertilization zebrafish Assay for Jaw Malformation (AID 2283638)
How it was run: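 Binary jaw-malformation call at 120 hpf by brightfield microscopy. Embryos (Tropical 5D strain, chorion removed at 4 hpf) were dosed statically at 6 hpf, one per well, at 28C with 0.64% DMSO. Embryos that died were not scored.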

[19] = Tanguay_ZF_120hpf_OTIC_legacy: (Legacy) Oregon State University Tanguay Lab 120 Hour Post-fertilization zebrafish Assay for Otic Vesicle Malformation (AID 2283639)
How it was run: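 Otic vesicle malformation is read as a yes/no morphology call at 120 hpf. Exposure is static at 28C with 0.64% (vol/vol) DMSO; embryos that die are excluded from non-mortality endpoints.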

[20] = Tanguay_ZF_120hpf_PE_legacy: (Legacy) Oregon State University Tanguay Lab 120 Hour Post-fertilization zebrafish Assay for Pericardial Edema (AID 2283640)
How it was run: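 Scoring was binary, by brightfield microscopy at 120 hpf, and skipped where mortality occurred. Wild-type embryos were kept under sealed, foil-covered static exposure at 28C in 0.64% (vol/vol) DMSO.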

Measured: AC50

Chain of Cellular tumor antigen p53 (Homo sapiens) (P04637 whole entry, looked up): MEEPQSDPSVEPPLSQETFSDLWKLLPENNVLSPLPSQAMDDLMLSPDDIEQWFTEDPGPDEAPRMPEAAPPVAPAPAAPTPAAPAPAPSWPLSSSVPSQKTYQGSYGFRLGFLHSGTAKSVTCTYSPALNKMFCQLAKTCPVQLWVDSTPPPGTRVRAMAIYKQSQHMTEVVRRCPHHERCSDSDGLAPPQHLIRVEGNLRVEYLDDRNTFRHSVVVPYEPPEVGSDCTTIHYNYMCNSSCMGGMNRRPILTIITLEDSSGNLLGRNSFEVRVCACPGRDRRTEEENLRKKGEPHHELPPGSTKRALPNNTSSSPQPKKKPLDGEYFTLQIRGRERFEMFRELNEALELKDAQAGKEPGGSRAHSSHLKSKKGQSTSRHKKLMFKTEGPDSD

CC12CC1(C)C(=O)N(c1cc(Cl)cc(Cl)c1)C2=O (stereo not given)
inactive: [1] | [2] | [4] | [5] | [6] | [7] | [8] | [9] | [10] | [11] | [12] | [13] | [14] | [15] | [16] | [17] | [18] | [19] | [20]
active: [3] 10.5 µM

CC(C)(C)c1cc(O)ccc1O
inactive: [1] | [2] | [3] | [4] | [5] | [6] | [7] | [8] | [10] | [11] | [12] | [13] | [14] | [16] | [17] | [18] | [19] | [20]
active: [15] 32 µM

O=C(O)Cc1ccccc1
inactive: [6]

CCCCCCCCC(=O)NCc1ccc(O)c(OC)c1
inactive: [6]

Nc1ccc(-c2ccc(N)c(Cl)c2)cc1Cl
active: [8] 14.4 µM and 13.7 µM and 16.7 µM | [10] 15.7 µM and 18.6 µM | [12] 16.3 µM and 43.3 µM | [14] 33.6 µM
inactive: [6] | [7] | [9] | [10] | [11] | [12] | [13] | [14]

CCOC(=O)/C=C(C)/C=C/C[C@@H](C)CCCC(C)C
inactive: [6] | [7] | [8] | [10] | [11] | [12] | [13] | [14]
active: [9] 58.3 µM

CC(C)(c1ccc(OCC2CO2)cc1)c1ccc(OCC2CO2)cc1 (stereo not given)
active: [7] 68.3 µM | [10] 84.2 µM and 80.6 µM | [11] 70.9 µM and 72.2 µM | [12] 87.1 µM | [14] 79.4 µM
inactive: [6] | [7] | [8] | [12] | [13] | [14]

Clc1ccc(C2(Cn3cncn3)CC(Br)CO2)c(Cl)c1 (stereo not given)
active: [8] 69.2 µM
inactive: [6] | [7] | [9] | [10] | [11] | [12] | [13] | [14]

CC(C)c1cccc(C(C)C)c1O
inactive: [6] | [7] | [8] | [9] | [10] | [11] | [12] | [13]
